Experimental data reported in PubChem BioAssay (NCI).
Compounds without any hit were thinned out: in the full panel of roughly 83,000, 20% have a hit.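 How to read the values: 0–100, growth inhibition (40 = 60% inhibited); 0, no net growth; -100 to 0, cell death (-40 = 40% of starting cells died; -100 = all dead).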 A number with no mark means an inactive call. The source made the active and inactive calls. Rule for the calls: active = growth percent below 10; inactive = the rest.

Columns and labels:
Test in all cases: NCI-60 one-dose screen, 48 h (100 = growth as untreated, 0 = no growth, -100 = all killed)
Details in all cases: 10 µM unless noted
HCT-15 colon = system: HCT-15 colon
HT29 colon = system: HT29 colon
SNB-75 CNS = system: SNB-75 CNS
SNB-19 CNS = system: SNB-19 CNS
U251 CNS = system: U251 CNS
PC-3 prostate = system: PC-3 prostate
SK-MEL-5 melanoma = system: SK-MEL-5 melanoma
UACC-62 melanoma = system: UACC-62 melanoma
SK-MEL-28 melanoma = system: SK-MEL-28 melanoma
LOX IMVI melanoma = system: LOX IMVI melanoma

Structure (SMILES)	growth (HCT-15 colon)	growth (HT29 colon)	growth (SNB-75 CNS)	growth (SNB-19 CNS) [%]	growth (U251 CNS)	growth (PC-3 prostate) [%]	growth (SK-MEL-5 melanoma)	growth (UACC-62 melanoma)	growth (SK-MEL-28 melanoma)	growth (LOX IMVI melanoma)
C[C@@H]1CC[C@@H]2[C@@H]1[C@H](OC(=O)c1ccc3ccccc3c1)[C@]1(C3CCCCC3)C[C@@H](OC(=O)CO)[C@@]2(C)O1	40.9%	20.7%	64.9%	84.1	48.9%	22.2	88.6%	73.6%	70.2%	
Cc1cc(-c2noc(C(F)(F)F)n2)ccc1N1CCN(c2cc(C(=O)N(C)C)no2)CC1	70.3%	78.3%	73%	64.1	71.9%	56.8	2.91% (active)	62.1%	84.8%	
COc1ccc(-n2ncn(CCCCCCn3cnn(-c4ccc(OC)cc4)c3=O)c2=O)cc1	95.3%	101%	79.8%	90.3	94.3%	84.8	95.2%	76.5%	98%	
Nc1nc(N)c(-c2ccc(Cl)cc2)c(/C=C/c2ccc([N+](=O)[O-])cc2)n1	66.3%	63.8%	78.3%	75	82.9%	32.4	79.6%	83.1%	95.7%	
CCc1c(C(=O)N[C@@H]2c3cc(Cl)ccc3CC[C@@H]2O)[nH]c(C)c1C(C)=O	41.1%	66.9%	76.4%	97.2	48.4%	49.8	45%	69.7%	81.5%	
CCN(CC)N=Nc1nn(C(=O)Nc2ccc(Cc3ccccc3)cc2)c2ccc(Cl)cc12	43.6%	61.8%	88.8%	67.2	93.4%	69.6	56.6%	8.7% (active)	70.8%	
CCCCCCNC(=O)c1cc(NCc2cc(O)ccc2O)ccc1O	34.6%	91%	45.7%	99.7	67.3%	42.6	90%		101%	67.7%
CC1(C)CC(=O)c2c(ccc(C(=O)C[C@H](N)CO)c2N)O1	4.43% (active)	2.53% (active)	75.9%	34.7	14.8%	45.3	47.2%	11%	38%	
COc1ccccc1NC(=O)Nc1ccc(-c2nc3ccccc3o2)cc1	96.9%	132%	109%	94.8	93.6%	95.6	92.6%	98.7%	111%	
C=C(C)[C@@H]1CC[C@]2(CNCCO)CC[C@]3(C)[C@H](CC[C@@H]4[C@@]5(C)CCC(N)[C@@](C)(CO)[C@@H]5CC[C@]43C)[C@@H]12 (stereo partly specified)	32.4%	-56.8% (active)	73.5%	29.8	-86.1% (active)	20.1	-96.1% (active)	-75.7% (active)	-85.7% (active)	
CNC(=O)c1cc(Oc2ccc3nc(Nc4cc(Cl)cc(Cl)c4)ccc3c2)ccn1	41.4%	15.3%	70.2%	75.2	58.2%	40.3	51.8%		61.4%	45.9%
COc1ccc(/C=C2\C=C(c3ccccc3)N(CCc3ccccc3)C2=O)cc1OC	60.9%	38.6%	-7.78% (active)	43.3	15.9%	54.4	38.5%		76.7%	2.28% (active)
CC12CC(C#N)CCC1O2 (stereo unspecified)	118%	109%	100%	111	103%	101	111%	109%	109%	
C=C(C)[C@@H]1CC[C@]2(C(=O)NCC(=O)O)CC[C@]3(C)[C@H](CC[C@@H]4[C@@]5(C)Cc6c([nH]c7ccccc67)C(C)(C)[C@@H]5CC[C@]43C)[C@@H]12	77.5%	88.2%	64.2%	71.2	61.8%	72.6	103%		92.7%	99.1%
